PubChem BioAssay (NCI)
Compounds without any hit were thinned out: in the full panel of roughly 83,000, 20% have a hit.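 In brief: 96-well plates, 48 h treatment, single concentration, percent growth endpoint.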 Calls of active or inactive are those of the source. Rule for the calls: active = growth percent below 10; inactive = the rest.

Tests used:
Assay in all cases: NCI-60 one-dose screen, 48 h (100 = growth as untreated, 0 = no growth, -100 = all killed)
[1] = test system: NCI-H23 lung; conditions: 10 µM unless noted
[2] = test system: NCI-H226 lung; conditions: 10 µM unless noted
[3] = test system: NCI-H322M lung; conditions: 10 µM unless noted
[4] = test system: HOP-62 NSCLC; conditions: 10 µM unless noted
[5] = test system: NCI-H460 lung; conditions: 10 µM unless noted
[6] = test system: 786-0 renal; conditions: 10 µM unless noted
[7] = test system: MDA-MB-231 breast; conditions: 10 µM unless noted
[8] = test system: SF-268 CNS; conditions: 10 µM unless noted
[9] = test system: SF-539 CNS; conditions: 10 µM unless noted
[10] = test system: M14 melanoma; conditions: 10 µM unless noted
[11] = test system: HCT-15 colon; conditions: 10 µM
[12] = test system: U251 CNS; conditions: 10 µM unless noted
[13] = test system: UACC-62 melanoma; conditions: 10 µM unless noted
[14] = test system: SK-MEL-28 melanoma; conditions: 10 µM unless noted
[15] = test system: UO-31 renal; conditions: 10 µM unless noted
[16] = test system: OVCAR-5 ovarian; conditions: 10 µM unless noted
[17] = test system: MDA-MB-435 melanoma; conditions: 10 µM unless noted
[18] = test system: SW-620 colon; conditions: 10 µM unless noted
[19] = test system: MCF7 breast; conditions: 10 µM unless noted
[20] = test system: KM12 colon; conditions: 10 µM unless noted

Measured: growth

Cc1ccc(C[As+](c2ccccc2)(c2ccccc2)c2ccccc2)cc1
active: [1] -11.1% | [2] 8.52% | [4] 9.44% | [5] 2.34% | [10] 4.54% | [13] 8.38% | [17] -10.3% | [19] 9.14% | [20] 3.2%
inactive: [3] 18.6% | [6] 13.5% | [7] 10.6% | [8] 24.1% | [9] 24.1% | [11] 75.9% | [12] 10.9% | [14] 37.2% | [15] 69% | [16] 31.8% | [18] 11.9%

O=C(NCCNC(=O)c1ccc([As](O)O)cc1)c1ccc([As](O)O)cc1
inactive: [1] 93% | [2] 109% | [3] 102% | [4] 105% | [5] 99.7% | [6] 114% | [7] 106% | [8] 103% | [9] 102% | [10] 99.1% | [11] 107% | [12] 103% | [13] 99.7% | [14] 111% | [15] 96.8% | [16] 114% | [17] 104% | [18] 94.7% | [19] 99.7% | [20] 99.8%

CCOC(=O)c1cnc(SCc2ccc(Cl)c(Cl)c2)nc1N1CC1
inactive: [1] 51.1% | [2] 75.6% | [3] 69.7% | [4] 64.9% | [5] 41% | [6] 60% | [7] 51.7% | [8] 74.9% | [9] 44.1% | [10] 41.8% | [11] 33.7% | [12] 49% | [13] 51.1% | [14] 88.5% | [15] 34.7% | [16] 82.9% | [17] 10.5% | [18] 33.8% | [19] 29.3% | [20] 50.5%

Cc1ccc(C(=O)C2CN(C)CCC2(O)c2ccc(C)cc2)cc1 (configuration not stated)
inactive: [1] 103% | [2] 113% | [3] 113% | [4] 140% | [5] 111% | [6] 113% | [7] 116% | [8] 110% | [10] 113% | [11] 103% | [12] 104% | [13] 117% | [14] 113% | [15] 99.6% | [16] 122% | [17] 106% | [18] 105% | [19] 98.1% | [20] 109%

S=P(NC1CCCCC1)(N1CC1)N1CC1
inactive: [1] 110% | [2] 113% | [3] 113% | [4] 101% | [5] 82.8% | [6] 101% | [7] 104% | [8] 98.6% | [9] 107% | [10] 105% | [11] 108% | [12] 101% | [13] 91.4% | [14] 122% | [15] 94.1% | [16] 104% | [17] 110% | [18] 96.5% | [19] 89% | [20] 110%

CC(N)Cc1ccc(O)cc1 (configuration not stated)
inactive: [1] 108% | [2] 99.2% | [3] 95.5% | [4] 111% | [5] 109% | [6] 98.6% | [7] 106% | [8] 99.4% | [9] 117% | [10] 99.9% | [11] 113% | [12] 106% | [13] 105% | [14] 124% | [15] 79.3% | [16] 104% | [17] 106% | [18] 103% | [19] 100% | [20] 107%

C[C@]12CC[C@@H]3C4=C(CC[C@H]3[C@@H]1CC[C@@H]2O)CC(=O)CC4
inactive: [1] 98.3% | [2] 94% | [3] 109% | [4] 103% | [5] 105% | [6] 106% | [7] 103% | [8] 99.7% | [9] 103% | [10] 107% | [11] 100% | [12] 96.8% | [13] 83.3% | [14] 107% | [15] 92% | [17] 103% | [18] 102% | [19] 118% | [20] 107%
active: [16] -62.7%

CC1(C)N=C(N)N=C(N)N1c1ccc(OCCCCOc2ccc(S(=O)(=O)F)cc2)c(Cl)c1
active: [5] 4.24% | [19] 9.19% | [20] 9.69%
inactive: [1] 20% | [2] 29.6% | [3] 23.2% | [4] 28.3% | [6] 20.6% | [7] 38.3% | [8] 17.9% | [9] 12.2% | [10] 19% | [11] 32.8% | [12] 12% | [13] 17.2% | [14] 31.3% | [15] 67.7% | [16] 30.7% | [17] 16.8% | [18] 13%

CO[C@@H]1[C@H](OC(=O)NC(=O)CCl)CC[C@]2(CO2)[C@H]1[C@@]1(C)O[C@@H]1CC=C(C)C
active: [12] 5.86%
inactive: [1] 64.1% | [2] 72.7% | [3] 59.8% | [4] 64.4% | [5] 23.5% | [6] 70.4% | [7] 79.9% | [8] 71.5% | [9] 87.6% | [10] 62% | [11] 30% | [13] 63.5% | [15] 52.6% | [16] 72.3% | [17] 62.6% | [18] 49.4% | [19] 26.9% | [20] 36.3%

CC1(C)N=C(N)N=C(N)N1c1ccc(CCC(=O)Nc2cccc(S(=O)(=O)F)c2)cc1
inactive: [1] 63.8% | [2] 89% | [3] 79% | [4] 82.8% | [5] 27.7% | [6] 58% | [7] 104% | [8] 51.6% | [9] 39.4% | [10] 69.8% | [11] 81.9% | [12] 42.3% | [13] 45.3% | [14] 103% | [15] 85.2% | [16] 91.2% | [17] 35.3% | [18] 52.3% | [19] 54.6% | [20] 75%

CC(=O)C1C(=O)N(C)C(=O)N(C)C1=O
inactive: [1] 121% | [2] 95.4% | [3] 107% | [4] 98.6% | [5] 102% | [6] 107% | [7] 117% | [8] 113% | [9] 92% | [10] 110% | [11] 93.4% | [12] 96.1% | [13] 110% | [14] 106% | [15] 96.1% | [16] 99.7% | [17] 94.4% | [18] 103% | [19] 99.7% | [20] 107%

CC(=O)N1N=C(c2ccccc2)CC1c1sc(N(CCCl)CCCl)nc1Cl (configuration not stated)
inactive: [1] 85.8% | [2] 89.1% | [3] 90.6% | [4] 90% | [5] 96.2% | [6] 99.7% | [7] 95.3% | [8] 94% | [9] 106% | [10] 101% | [11] 94.8% | [12] 92.6% | [13] 64.5% | [14] 108% | [15] 80% | [16] 98.4% | [17] 97.4% | [18] 96.8% | [19] 95% | [20] 95.8%

Cc1ccccc1O
inactive: [1] 105% | [2] 97% | [3] 114% | [4] 95.4% | [5] 117% | [6] 105% | [7] 115% | [8] 109% | [9] 104% | [10] 101% | [11] 106% | [12] 105% | [13] 107% | [14] 111% | [15] 82.6% | [16] 121% | [17] 117% | [18] 112% | [19] 119% | [20] 106%

O=S(=O)(c1ccc(Cl)cc1)C(Cl)(Cl)Cl
active: [10] 8.38% | [15] 9.42% | [17] -14.8%
inactive: [1] 40.6% | [2] 60.8% | [3] 75.2% | [4] 78.5% | [5] 80.4% | [6] 51.8% | [7] 42% | [8] 45.5% | [9] 33.8% | [11] 39% | [12] 52.1% | [13] 46.6% | [14] 38.5% | [16] 78.9% | [18] 24.4% | [19] 23.8% | [20] 23.4%

CC(C)(C)NCC(O)c1ccccc1Cl (configuration not stated)
inactive: [1] 25% | [2] 45% | [3] 28.3% | [4] 29.3% | [6] 20.9% | [7] 12.8% | [8] 26.6% | [11] 58.9% | [12] 10.2% | [13] 24% | [14] 48.2% | [15] 48.1% | [16] 11% | [18] 22%
active: [5] 6.76% | [9] 7.78% | [10] -12.8% | [17] -52.5% | [20] 3.52%

[O]=[Sn]([CH]1CCCCC1)[CH]1CCCCC1
active: [1] -93.5% | [2] -74% | [3] -96.7% | [4] -91.8% | [5] -85.8% | [6] -97.6% | [7] -78.3% | [8] -98.9% | [9] -92.5% | [10] -88.6% | [11] -78.1% | [12] -85.2% | [13] -93.3% | [14] -94.8% | [15] -90.4% | [16] -97.1% | [17] -88.4% | [18] -86.8% | [19] -88% | [20] -94%

CN=C(NN)NN
inactive: [1] 102% | [2] 109% | [3] 114% | [4] 135% | [5] 111% | [6] 103% | [7] 120% | [8] 103% | [9] 104% | [10] 105% | [11] 104% | [12] 98.5% | [13] 116% | [14] 118% | [15] 90.8% | [16] 111% | [17] 99.8% | [18] 107% | [19] 99.3% | [20] 108%
